Out of some 1,300 compounds screened, about 330 (25%) were called active. No rule for the calls is given here. These entries were drawn from the full list. Entries that show only a call come without a potency. Potency and affinity values are given separately.
Assay: MALME3 melanoma cell viability loss, dose response, orthogonal assay for MITF inhibitor project, CellTiter-Glo, cherry-picked (AID 493191)
Conditions: CellTiter-Glo luminescence, 24 h; series mostly up to 35 µM

| SMILES | outcome |
| --- | --- |
| Clc1nccnc1N/N=C/c1ccc(Br)cc1 | inactive |
| CCSC1(SCC)N=C(N)C2(C#N)C(c3ccc(F)cc3)C12C#N (configuration not stated) | inactive |
| O=C(COC(=O)c1ccc[nH]c1=O)Nc1ccc(N2CCCCC2)cc1 | inactive |
| CCOc1ccc(-c2nnc(-c3cccs3)o2)cc1OCC | inactive |
| CCOC(=O)C1(Cc2cccc(OC)c2)CCCN(C(=O)CSC)C1 (configuration not stated) | inactive |
| COc1ccc(NC(C)C(=O)N/N=C/c2ccc([N+](=O)[O-])s2)cc1 (configuration not stated) | inactive |
| O=C(/C=C\c1ccccc1)NCC(=O)N/N=C/c1ccc(O)cc1O | inactive |
| CCOc1ccc(NC(=O)CCC(=O)N/N=C/c2ccc([N+](=O)[O-])s2)cc1 | inactive |
| N/C(=N\OC(=O)c1cccc(F)c1)c1cccc([N+](=O)[O-])c1 | inactive |
| Cc1onc(-c2ccccc2)c1C(=O)N/N=C/c1ccc([N+](=O)[O-])s1 | inactive |
| O=C(Cc1ccccc1)NCC(=O)N/N=C/c1ccc([N+](=O)[O-])s1 | inactive |
| COc1ccc(-c2csc(N(C)C(=O)c3ccco3)n2)cc1 | inactive |
| COCCn1c(C)cc(C(=O)COC(=O)c2ccccc2Br)c1C | inactive |
| CC(/C=C1\SC(=O)N(CCCC(=O)O)C1=O)=C\c1ccccc1 | inactive |
| CCN(Cc1ccc(OC)c(F)c1)C(=O)CCl | inactive |
| c1ccc(OCc2nc3ccccc3[nH]2)cc1 | inactive |
| COc1cccc2c1C(=O)C=C(C)C2=O | inactive |
| N#CC1=C(c2ccccc2)/C(=C/c2ccccc2)OC1=O | inactive |
| Cc1cc(C=C2C(=O)c3ccccc3C2=O)c(C)n1-c1ccccc1 | inactive |
| O=C(O)c1ccccc1C(=O)Nc1ccc(Oc2cccc3ccccc23)cc1 | inactive |
| Cc1ccc(N2C(=O)c3ccc(N)cc3C2=O)cc1C | inactive |
| COc1ccc(/C=N/Nc2cc(C)nc(-n3nc(C)cc3C)n2)c(OC)c1 | inactive |
| O=C1CCC2S/C(=C/Nc3ccc(C(F)(F)F)cc3)C(=O)N12 (configuration not stated) | inactive |
| Cc1nc(C)c(C(=O)N/N=C/c2cc(Br)ccc2O)s1 | inactive |
| CC(C)C(=O)NC(c1ccco1)c1ccc2cccnc2c1O (configuration not stated) | inactive |

| SMILES | outcome |
| --- | --- |
| C=CCn1c(C)cc(C2=NNC(=NC(C)(C)C)SC2)c1C | inactive |
| C=CCN=C1NN=C(c2ccc3c(c2)OCCO3)CS1 | inactive |
| COc1ccccc1NC(=O)c1cnc(SCC(=O)NCC2CCCO2)n(C)c1=O (configuration not stated) | inactive |
| Cc1nc(Sc2nnnn2C)c2c3c(sc2n1)CCC3 | inactive |
| CCOCCCNC(=O)/C(C#N)=C/c1ccc(Cl)c([N+](=O)[O-])c1 | inactive |
| COCCNC(=O)/C(C#N)=C/c1cccc(/C=C(\C#N)C(=O)NCCOC)c1 | inactive |
| CCCOc1ccc(C(=O)Nc2ccc3c(c2)OCCO3)cc1 | inactive |
| CC1CCCC(NC(=O)NC(=O)CCl)C1C (configuration not stated) | inactive |
| CCCc1ccc(-c2ccc(/C=C/C(=O)O)cc2)nc1 | inactive |
| COc1cc(OC)cc(C(=O)N[C@H](C(=O)Nc2nc3ccccc3[nH]2)C(C)C)c1 | inactive |
| CCCCNc1nc(=S)n(-c2ccccc2)c(C)c1C(C)=O | inactive |
| Cc1cc(Br)ccc1OCc1nc(-c2cccnc2)no1 | inactive |
| CC(=O)COc1ccc2cc(-c3ccccc3)c(=O)oc2c1 | inactive |
| CCOC(=O)c1cc(-c2ccc(OC)cc2)n[nH]1 | inactive |
| COc1ccc(Cn2c(-c3ccc(C)cc3)c[n+]3ccccc23)cc1 | inactive |
| CC(=O)N(c1nnc(-c2cccc(C)c2)s1)C1CCCC1 | inactive |
| O=C(Nc1ccc2nc(-c3ccccc3)[nH]c2c1)c1ccco1 | inactive |
| Cc1cccc(NC(=O)Cc2ccc(Br)cc2)n1 | inactive |
| C/C(=N\NC(=O)Cc1ccc(Cl)cc1)c1ccccn1 | inactive |
| CC(=NNc1nc2ccccc2o1)c1cc2ccccc2cn1 | inactive |
| NCCCNc1nc(N)c([N+](=O)[O-])c(NC2CCCCC2)n1 | inactive |
| CC(=O)c1ccc(N/C=C/C(=O)c2ccc(Br)cc2)cc1 | inactive |
| COc1ccc(NC(=O)c2scc(S(=O)(=O)C(C)C)c2N)cc1 | inactive |
| C/C(=N\NC(=O)C(c1ccccc1)c1ccccc1)c1ccccn1 | inactive |
| CCOC(=O)C1(Cc2ccccc2)CCCN(CCCn2cccn2)C1 (configuration not stated) | inactive |

| SMILES | outcome |
| --- | --- |
| CN(C)S(=O)(=O)c1ccc(-c2csc(N/N=C/c3ccco3)n2)cc1 | inactive |
| Cc1csc(N/N=C/c2ccc([N+](=O)[O-])cc2)n1 | inactive |
| COC(=O)c1ccc(/C=C(\C#N)C(=O)NC(C)c2ccccc2)cc1 (configuration not stated) | inactive |
| COc1ccc(/C=C2\SC(=O)N(CCCC(=O)Nc3cc(Cl)ccc3C(=O)O)C2=O)cc1 | inactive |
| c1cc(CSc2nnc(-c3ccc4c(c3)OCO4)o2)ccn1 | inactive |
| COc1ccc2c(C)nc(Nc3nc(-c4ccccc4)cc(=O)[nH]3)nc2c1 | inactive |
| O=C(Nc1cc2c(cc1Cl)OCCO2)c1ccco1 | inactive |
| Nc1nnnn1/N=C/C(Br)=C/c1ccccc1 | inactive |
| Cc1cc(C)nc(S/C=C/C(=O)c2ccccc2F)n1 | inactive |
| Cn1nc([N+](=O)[O-])nc1S(C)(=O)=O | inactive |
| CN(C)c1ccc(CNc2ccccn2)cc1 | inactive |
| COC(=O)c1ccc(/C=N/Nc2nc(C)c(C)s2)cc1 | inactive |
| O=C(CCNc1ccccc1)c1ccc2c(c1)OCO2 | inactive |
| CC1=NOC(=O)/C1=C\c1ccc(-c2cccc(Cl)c2)o1 | inactive |
| Cc1c(C(=O)N(CCO)Cc2ccccc2)oc2c(F)cccc12 | inactive |
| COc1cc2ccccc2cc1C(=O)Nc1ccc(N2CCN(C)CC2)cc1 | inactive |
| COc1ccc(NC(=O)C2COc3ccccc3O2)cc1 (configuration not stated) | inactive |
| CCC1CCCCN1CCCNC(=O)c1cn(CC)c2ccc(S(=O)(=O)N(C)C3CCCCC3)cc2c1=O (configuration not stated) | inactive |
| O=C(O)CSCC(=O)Nc1ccc(C2CCCCC2)cc1 | inactive |
| CC(C)OC(=O)CSc1nc2cc3c(cc2cc1C#N)OCO3 | inactive |
| Cc1nn(-c2ccccc2Cl)c(Cl)c1/C=N/Nc1cccc(C(=O)O)c1 | inactive |
| N#Cc1cc2c(nc1SC1CC(=O)N(c3ccccc3)C1=O)CCC2 (configuration not stated) | inactive |
| CCSc1ccccc1C(=O)n1nnc2ccccc21 | inactive |
| COc1ccc(/C=C/c2cc(C(F)(F)F)on2)cc1 | inactive |
| Cc1[nH]nc(Nc2ccc(Br)cc2)c1[N+](=O)[O-] | inactive |

| SMILES | outcome |
| --- | --- |
| CCCCNC(=O)Nc1ccc(C2SCCS2)cc1 | inactive |
| COc1ccc(COC(=O)c2cc([N+](=O)[O-])ccc2N2CCOCC2)cc1F | inactive |
| Cc1ccccc1-n1ncc2c([N+](=O)[O-])cc([N+](=O)[O-])cc21 | inactive |
| CCN1CCc2c(sc(NC(=O)c3ccc(S(=O)(=O)N4CCCC4)cc3)c2C(=O)NC)C1 | inactive |
| COc1ccc2nc(C)cc(SCC(=O)N/N=C/c3ccc(O)cc3O)c2c1 | inactive |
| COc1ccc(-c2nc(-c3ccncc3)no2)cc1OC | inactive |
| COc1ccc(/C=N/Nc2ccccn2)cc1OC | inactive |
| COc1ccc(-c2cc(-c3ccccc3O)[nH]n2)cc1OC | inactive |
| O=C(Nc1nc2cc3c(cc2s1)OCO3)C1=COCCO1 | inactive |
| C=CCn1c(C)cc(C(=O)Cn2ncc(Cl)c(Cl)c2=O)c1C | inactive |
| O=C(CCC(=O)c1ccc[nH]1)c1ccc(Cl)cc1 | inactive |
| Cc1c(C#N)c(NC(=O)CCl)n(Cc2ccc(F)cc2)c1C | inactive |
| Nc1nc2n[nH]nc2c(=O)[nH]1 | inactive |
| CC(C)c1ccc(/C=C2\SC(=S)N(CCC(=O)N3CCCCC3CCO)C2=O)cc1 (configuration not stated) | inactive |
| CSc1nc(N)n2nc(-c3ccccc3)cc2n1 | inactive |
| O=C(Nc1ccc2c(c1)OCCO2)c1ccoc1 | inactive |
| Cc1ccc(-c2noc(-c3ccno3)n2)cc1 | inactive |
| CC(=C/c1ccco1)/C=N/N1CCN(c2ccccc2)CC1 | inactive |
| COc1ccc2nc(C)cc(NCc3cccc(C(F)(F)F)c3)c2c1 | inactive |
| COC(=O)C1=C(CN2CCCc3ccccc32)NC(=O)NC1c1ccc(F)cc1 (configuration not stated) | inactive |
| Cc1cc2oc(=O)cc(C)c2cc1NC(=O)CCC(=O)O | inactive |
| O=C(CSCC(=O)Nc1ccccc1)N/N=C/c1c(O)ccc2ccccc12 | inactive |
| O=C(CNc1ccc2ccccc2c1)N/N=C/c1ccc([N+](=O)[O-])o1 | inactive |
| O=[N+]([O-])c1cccc(/C=N/Nc2ncc(Br)cn2)c1 | inactive |
| C=CCSC(=S)NC1CCS(=O)(=O)C1 (configuration not stated) | inactive |

| SMILES | outcome |
| --- | --- |
| CCOC(=O)COc1ccc2ccccc2c1/C=C/[N+](=O)[O-] | inactive |
| N/C(CS(=O)(=O)c1ccccn1)=N\OC(=O)c1ccccc1Cl | inactive |
| O=C(O)/C=C/C(=O)c1ccc2c(c1)CCc1ccccc1-2 | inactive |
| C=CCN1C(=O)S/C(=C\c2ccc(N3CCOCC3)cc2C)C1=O | inactive |
| CC(=O)Nc1ccc(-c2nc3ccccc3o2)cc1 | inactive |
| CC(=O)Nc1cccc(-c2nnc(-c3ccccc3)o2)c1 | inactive |
| COc1cccc(/C=N/NC(=O)CN2CC(c3ccccc3)CC2=O)c1OC (configuration not stated) | inactive |
| c1ccc(Cc2cc(-c3ccccc3)on2)cc1 | inactive |
| O=C(Nc1ccc(Cl)cc1)Nc1cccc(C(=O)O)c1 | inactive |
| Cc1ccc(C(=O)Nc2cnc3ccccc3c2)cc1 | inactive |
| Cc1ccc(NC(=O)c2ccccc2)cc1 | inactive |
| COc1ccc(NC(=O)NC(=O)c2ccccc2)cc1 | inactive |
| Cc1ccc(NC(=O)c2cc(-c3cccs3)on2)cc1 | inactive |
| CCN(CC)CCNC(=O)c1ccc(NC(=O)c2cccc(S(=O)(=O)N3c4ccccc4CC3C)c2)cc1 (configuration not stated) | inactive |
| O=[N+]([O-])/C=C\c1ccc(N2CCCC2)c(F)c1 | inactive |
| CN(C)c1ccc(C2=NOC(CN3C(=O)c4ccccc4S3(=O)=O)C2)cc1 (configuration not stated) | inactive |
| Cn1cccc1C(=O)NC(=O)COC(=O)c1ccc(S(C)(=O)=O)c([N+](=O)[O-])c1 | inactive |
| CCC(=O)Nc1cc(C(=O)OCC(=O)c2ccccc2Cl)ccc1C | inactive |
| O=C(NC1CC1)C1CCN(S(=O)(=O)c2ccc(Cl)c([N+](=O)[O-])c2)CC1 | inactive |
| O=C(COC(=O)c1ccc(F)c([N+](=O)[O-])c1)NC(=O)NCc1ccccc1 | inactive |
| O=C(NCCNc1ccccc1[N+](=O)[O-])c1cc(F)c(F)cc1Cl | inactive |
| CN(CCC#N)C(=O)COC(=O)c1ccccc1C(=O)c1ccc(Cl)c([N+](=O)[O-])c1 | inactive |
